Among all 2,300 compounds or so, about 300 (13%) were called active.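 The calls were made as follows: active = mean inhibition of the replicates above the hit cutoff set in the primary screen (cut at about 17% in these data); inactive = the rest.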 A selection follows.

This assay deals with Sialate O-acetylesterase (Homo sapiens) (UniProt Q9HAT2). In words: human SIAE inhibitors, retest, confirmation, biochemical, fluorescence polarization, FP-Rh probe, triplicate (AID 1117263).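 Also: 0% = SIAE with DMSO and probe and 100% = probe without SIAE; inhibitors lower polarization as more probe stays unbound to SIAE.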 Conditions: SIAE FP-Rh activity-based probe, at 9.66 µM, hits give high values. On the technique in general: In fluorescence polarisation assays a small probe gives low polarisation when free and higher when bound to something large.
Sialate O-acetylesterase (Homo sapiens), sequence (Q9HAT2 whole entry, looked up): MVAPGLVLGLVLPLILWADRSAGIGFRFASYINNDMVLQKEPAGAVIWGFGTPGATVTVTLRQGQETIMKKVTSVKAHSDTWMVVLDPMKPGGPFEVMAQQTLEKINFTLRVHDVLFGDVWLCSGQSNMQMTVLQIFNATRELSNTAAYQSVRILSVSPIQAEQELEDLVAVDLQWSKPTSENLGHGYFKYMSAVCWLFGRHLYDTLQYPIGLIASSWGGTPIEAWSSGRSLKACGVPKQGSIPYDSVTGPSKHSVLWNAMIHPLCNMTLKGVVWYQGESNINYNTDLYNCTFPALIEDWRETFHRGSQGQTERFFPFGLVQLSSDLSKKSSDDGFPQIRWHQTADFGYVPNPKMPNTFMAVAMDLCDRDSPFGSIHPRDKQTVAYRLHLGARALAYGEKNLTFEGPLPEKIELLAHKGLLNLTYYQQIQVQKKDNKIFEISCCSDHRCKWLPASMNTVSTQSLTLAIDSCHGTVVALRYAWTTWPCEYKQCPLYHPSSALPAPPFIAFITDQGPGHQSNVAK
`Cc1ccc(/C=N/NC(=O)c2cc3ccccc3cc2O)o1`: the inhibition was 3.65% (inactive).

As to `COc1ccc(Cc2nc3ccc(C(=O)N4CCC(N(C)C)C4)cc3o2)cc1` (centres undefined), the inhibition was -0.71% (inactive).

As for `CCOc1ccc(Nc2nc(Cc3nnc(SCC(=O)NC4CCCC4)n3C)cs2)cc1`, the inhibition was 5.78% (inactive).

With `NNc1nc2c(Cl)cccc2s1`, the inhibition was 5.82% (inactive). The value for `O=C(NC(=S)Nc1ccc(NC(=O)c2cccs2)cc1)c1ccc([N+](=O)[O-])cc1` was 15.2% (inactive). Then `CCOC(=O)C1=C(C)N=C2c3ccccc3C(=O)C2C1c1ccc(Br)cc1` (centres undefined), with 7.01% (inactive). The value for `COc1ccc(/C=N/NC(=O)c2ccncc2)cc1CN1CCCc2ccccc21` was 22.8% (active); that for `COc1cc(C(=O)Nn2c(O)c(C3=c4ccccc4=NC3=O)sc2=S)ccc1O` was 34.8% (active). For `CCCCn1c(N)c(N(CC(C)C)C(=O)CSc2ccc([N+](=O)[O-])cc2)c(=O)[nH]c1=O`, the inhibition is 4.78% (inactive).

`O=C1CCN(C(=S)NCCc2ccccc2)CC1`: the inhibition is -3.6% (inactive). For `Oc1ccc(C2Nc3cccc4cccc(c34)N2)cc1`, the inhibition is 29.6% (active).

`S=C(Nc1ccc(Br)cc1)NC1CCN(Cc2ccccc2)CC1`: the inhibition is 2.28% (inactive). Turning to `Oc1ccccc1C1=NN(c2ccccc2)C(c2ccccc2)C1` (centres undefined), the inhibition is 6.69% (inactive). Regarding `Cc1cc2ccccn2c1C(=O)c1cccc(F)c1`, the inhibition is -0.9% (inactive).

As for `CCN(C(=O)COC(=O)C1CCN(S(=O)(=O)c2ccc(C)c(C)c2)CC1)C1CCS(=O)(=O)C1` (centres undefined), the inhibition is 2.26% (inactive). For the compound `CCOc1cc(N2CCOCC2)c(OCC)cc1NC(=O)COc1cccc2cccnc12`, the inhibition was 8.9% (inactive). The value for `Cc1ccc(C(=O)N/C(=C/c2ccc(-c3cccc([N+](=O)[O-])c3)o2)C(=O)NCCCN(C)C)cc1` was 0.77% (inactive); that for `Cc1nc2ccc(C(=O)N3CCSCC3)cc2s1` was -7.27% (inactive); that for `O=c1[nH]n(-c2ccc([N+](=O)[O-])cc2)c(=O)c2ccccc12` was 19% (active).

`Cc1ccc(Nc2nc(-c3ccc(O)cc3O)cs2)nc1`: the inhibition is 9.2% (inactive). The value for `COc1cccc(/C=N/Nc2cc(C)nc(-c3ccccc3O)n2)c1O` was -14.6% (inactive). For `Cn1c(NN)nc2sc3c(c2c1=O)CCC3`, the inhibition was 11.8% (inactive). The value for `COc1ccccc1/C=C/C=N/NC(=O)CN1CCN(Cc2ccccc2)CC1` was -1.91% (inactive); that for `C/C=C/c1ccc(OCC(=O)OCC(=O)Nc2c(C)nn(-c3ccccc3)c2C)c(OC)c1` was 3.24% (inactive); that for `COc1ccc(NC(=O)/C(N=Nc2cccc(S(=O)(=O)Nc3ccc(SC(F)F)cc3)c2)=C(\C)O)cc1` was -11.2% (inactive).

For `CCOC(=O)C1Sc2[nH]c(=O)sc2C(c2ccc(Cl)cc2)C1C(=O)OCC` (centres undefined), the inhibition was 5.84% (inactive).

Consider `CC(C)CCNC(=O)C1CCCN(S(=O)(=O)c2ccc(F)cc2)C1` (centres undefined), for which the inhibition was 1.12% (inactive). Then `CN(C)c1ccc(N/C=C/C(=O)C(F)(F)F)cc1`, with 2.35% (inactive); and `Oc1ccc(N=Cc2c(O)ccc3ccccc23)cc1`, with -1.4% (inactive); and `CCn1c(=O)n(CC)c2cc(N3CCCC3)c(NC(=O)c3ccccc3Br)cc21`, with 2.42% (inactive). Take `COc1ccc2nc(Nc3nc4cc5c(cc4s3)OCCO5)sc2c1`: the inhibition is 0.67% (inactive). `CCOC(=O)C(=O)C1C(=O)Nc2ccccc21` (centres undefined): the inhibition was 6.34% (inactive). The value for `CC(=O)Nc1ccc(Nc2cc(C)nc(Nc3ccc(NC(C)=O)cc3)n2)cc1` was 4.83% (inactive); that for `Oc1ccc2ccc3cccc[n+]3c2c1` was 4.67% (inactive); that for `CCOc1ccc(Nc2nc(Cc3nnc(SCC(=O)c4ccc(C)cc4)o3)cs2)cc1` was 5.41% (inactive). The value for `CCC(C)c1ccc(O)c(/C=N/O)c1` (centres undefined) was 8.65% (inactive). In the case of `O=C1CCCC(O)=C1N=Nc1ccc(S(=O)(=O)N2CCOCC2)cc1`, the inhibition is 3.36% (inactive). The value for `COc1ccc(OC)c(CN2CCN(C(=O)CNC(=O)c3cc(C)cc(C)c3)CC2)c1` was -0.63% (inactive); that for `COc1cc(/C=N\Nc2nc(-c3cccs3)c(NC(C)=O)s2)ccc1O` was 13.2% (inactive). Then `Cn1cccc1/C=N/NC(=O)CNc1cccc2ccccc12`, with 5.62% (inactive); and `O=C(N/N=C/c1ccc(O)c2ccccc12)c1cccnc1`, with -1.25% (inactive); and `Cc1nc2cc(NCc3cccs3)ccc2n1C`, with -2.47% (inactive). The value for `Nc1ccc2nc3c(=O)[nH]c(=S)[nH]c3nc2c1` was 32.7% (active); that for `Cc1cccc(C2c3c(n(C)c(=O)n(C)c3=O)N=C3c4ccccc4C(=O)C32)c1` (centres undefined) was -3.19% (inactive).

As for `COCCOC(=O)c1sc(=S)n(CCOC)c1N`, the inhibition was 9.71% (inactive). Then `C[C@@H]1O[C@@H](OC[C@H]2O[C@@H](Oc3c(-c4ccc(O)cc4)oc4cc(O)cc(O)c4c3=O)[C@H](O)[C@@H](O)[C@@H]2O)[C@H](O)[C@H](O)[C@H]1O`, with 6.07% (inactive); and `O=C(CC[C@H]1O[C@@H](n2ccc(=O)[nH]c2=O)[C@H](O)[C@@H]1O)N[C@H](Cc1ccccc1)C(=O)NCCCN1CCCC1=O`, with 32.5% (active).

In the case of `O=C(NN=C1CCC(=NNC(=O)c2cccnc2)CC1)c1cccnc1`, the inhibition is 6.57% (inactive). Then `CC1(C)C/C(=C(/C#N)C(N)=O)CCO1`, with -3.01% (inactive). The value for `O=C(Nc1cccc(Cc2ccccc2)c1)Nc1ccc2nc([C@@H]3O[C@H](CO)[C@@H](O)[C@H](O)[C@H]3O)[nH]c2c1` was 10.5% (inactive). The value for `CC(=O)CSc1nnc(CSc2ncccn2)n1C1CCCCC1` was -1.2% (inactive). As to `COc1ccc(CCNc2ncnc3nc[nH]c23)cc1OC`, the inhibition was -2.94% (inactive).

With `CNC(=S)NNC(=O)c1oc2nc(-c3ccccc3)cc(-c3ccco3)c2c1N`, the inhibition was 3.72% (inactive). Turning to `Oc1ccc(N=Cc2sc3ccccc3c2Cl)cc1`, the inhibition is -0.14% (inactive). The value for `COc1ccc2[nH]c(=S)cc(C)c2c1` was -5.42% (inactive); that for `CN1c2ccc(C=O)c3c(C=O)ccc(c23)N(C)C1(C)C` was 4.27% (inactive); that for `Oc1ccc(/C=N/N(Cc2ccccc2)c2ccccc2)cc1` was 9.47% (inactive). The value for `CC(NS(=O)(=O)c1ccc(Cl)cc1)C(=O)Nc1ccc2c(c1)OCCO2` (centres undefined) was -0.44% (inactive). For the compound `COc1ccc(C2OCC3(CO2)SC(=O)NC3=O)cc1OC` (centres undefined), the inhibition was -9.1% (inactive). Consider `CC(C)=CCCC1(C)C=Cc2c(ccc3c2[nH]c2cc(O)c(C)cc23)O1` (centres undefined), for which the inhibition was 2.11% (inactive). As to `O=C(O)Cc1sc(-c2ccccc2)nc1-c1cccs1`, the inhibition was -3.2% (inactive).

`S=C(NCCCc1cnc[nH]1)NCCCN(Cc1ccc(Cl)c(Cl)c1)c1ccc(Br)cn1`: the inhibition was 30.6% (active).

For the compound `CNC(=S)N/N=C/c1cn(Cc2ccc(C)cc2)c2ccccc12`, the inhibition is 9.36% (inactive). Then `COc1ccc(-c2cc(C(=O)NC(Cc3c[nH]c4ccccc34)C(=O)O)c(C)o2)cc1OC` (centres undefined), with 10.6% (inactive); and `CCCCC[C@H](C)N1C[C@@H](COCc2ccccc2)Oc2cc(N3CC[C@@H](N(C)C)C3)ccc2S1(=O)=O`, with 23.2% (active).

In the case of `CCn1c(SC)nc(O)c(C(c2ccc(OC)c(O)c2)c2c(O)nc(SC)n(CC)c2=O)c1=O`, the inhibition was -4.61% (inactive).

For `COc1ccc(-c2csc(Nc3ccc(O)cc3)n2)cc1`, the inhibition was 2.15% (inactive). The value for `CC1CCCCC1NC(=O)/C(C#N)=C/C=C/c1ccccc1[N+](=O)[O-]` (centres undefined) was -0.36% (inactive); that for `NNC(=O)c1oc2nc(-c3ccccc3)cc(-c3ccco3)c2c1N` was 56% (active); that for `O=C(N/N=C/c1sc(N2CCCCC2)nc1-c1cccs1)c1cccnc1` was 16.6% (inactive). With `CCOC(=O)N1CCN(C(=O)CSc2ccc(Cl)cc2)CC1`, the inhibition was -2.01% (inactive). Regarding `Cc1ccc(NC(=S)NCCN2CCOCC2)cc1`, the inhibition is 2.38% (inactive). Then `O=C(CSc1ccc(-c2ccco2)nn1)Nc1cccc(F)c1`, with 0.25% (inactive). The value for `C=CCN1C(=O)[C@@H](CC(=O)NCC2CCCCC2)[C@]2(C(=O)OC)CCCCC=C12` was 4.13% (inactive); that for `CC(C)(O)C#Cc1ccc(C(=O)N2CCC(C(N)=O)(N3CCCCC3)CC2)cc1` was 2.82% (inactive); that for `CCOC(=O)C1=C(c2ccccc2)O/C(=C(/C(=O)OC)C(F)(F)F)S1` was -7.25% (inactive).

As for `CC(=O)Nc1cccc([N+](=O)[O-])c1`, the inhibition is 1.2% (inactive).

With `Cc1cc2ccccc2n1CCNC(=O)COc1ccc2ccccc2c1`, the inhibition is 9.71% (inactive). Then `c1ccc2[nH]c(-c3nc4ccccc4[nH]3)nc2c1`, with 5.66% (inactive); and `CCOc1ccc(Cn2c(SCCCCC#N)nc3c2c(=O)n(C)c(=O)n3C)cc1OCC`, with 3.27% (inactive).

In the case of `Cc1ccc(OCC(=O)Nc2ccc(-c3nnc(-c4ccco4)o3)cc2)cc1`, the inhibition is -15.4% (inactive).

For the compound `CN(Cc1ccc(C(F)(F)F)cc1)C(=O)[C@H]1O[C@@H](n2cnc3c(N)ncnc32)[C@H](O)[C@@H]1O`, the inhibition is 68.3% (active).

Turning to `Cc1nc(-c2ccc(Cl)cc2)sc1C(=O)NN`, the inhibition was -2.12% (inactive). `CCOC(=O)/C(N=Nc1cc(C(=O)O)cc(C(=O)O)c1)=C(\O)CCl`: the inhibition is 2.21% (inactive).

Regarding `Cc1ccnc(NS(=O)(=O)c2ccc(NC(=O)c3ccc(S(=O)(=O)N4CCOCC4)cc3)cc2)n1`, the inhibition is 1.77% (inactive). Then `COC(=O)C(C)Sc1ccc2nnc(-c3cccc(F)c3)n2n1` (centres undefined), with -0.98% (inactive). The value for `Cc1ccc(C2Nc3cccc4cccc(c34)N2)cc1` was 7.48% (inactive); that for `CNS(=O)(=O)c1ccc2c(c1)[nH]c(=S)n2C` was 8.04% (inactive); that for `COc1ccc(C2C(C(C)=O)=C(O)C(=O)N2CCc2c[nH]c3ccccc23)cc1` (centres undefined) was 0.13% (inactive). For `O=C(Nc1ccccc1N1CCCC1)c1ccc(F)c(S(=O)(=O)N2CCOCC2)c1`, the inhibition is -3.75% (inactive). Then `CC(C)/C=N/NC(=O)c1cc(Br)ccc1O`, with 4.2% (inactive). In the case of `COc1ccc(N2CCN(c3ccc([N+](=O)[O-])nc3)CC2)cc1`, the inhibition is 8% (inactive). As to `O=C(NNc1c2ccccc2nc2ccccc12)c1cc2ccccc2cc1O`, the inhibition is 13.8% (inactive). The value for `CCOc1ccc(NC(=O)C/C(C)=N/NC(=O)Cc2cccs2)cc1` was 4.73% (inactive). The value for `CCOC(=O)c1c(C)nn(-c2ncccc2NC(=O)CCC(=O)O)c1C` was -3.52% (inactive); that for `O=C1CC(c2ccccc2)=NN1c1ccc([N+](=O)[O-])cc1` was -0.43% (inactive). The value for `CC(C)c1cc(N=O)cc(C(C)C)c1O` was -26.2% (inactive); that for `O=C(O)c1ccccc1N=N/C(=N/Nc1cc(S(=O)(=O)O)ccc1O)c1ccccc1` was 9.57% (inactive); that for `Oc1ccc(CNc2ccccc2O)cc1` was -1.96% (inactive). Consider `CCN(CC)CCCC(C)n1c2nc(=O)[nH]c(=O)c-2nc2cc(Cl)ccc21` (centres undefined), for which the inhibition is 25.5% (active). Then `NS(=O)(=O)c1ccc(NC(=O)COC(=O)c2c3c(nc4ccccc24)/C(=C\c2ccc4c(c2)OCO4)CCC3)cc1`, with -152% (inactive); and `Cc1ccc(N=C2NC(=O)/C(=C/C=C/c3ccco3)S2)cc1C`, with -34.3% (inactive); and `Nc1ncnc2c1ncn2[C@@H]1O[C@H](C(=O)NCC(F)(F)F)[C@@H](O)[C@H]1O`, with 44.1% (active).

As to `Cc1[nH]c2ccccc2c1C(=O)CSCC(=O)O`, the inhibition is -9.03% (inactive).

Consider `COC(=O)C1=C(NC(=O)C(C)(C)C)CCS1`, for which the inhibition is 0.95% (inactive). The value for `Cc1cccc(C)c1NC(=O)CN(C)C(=O)CCC(=O)c1ccccc1` was -0.52% (inactive).

For the compound `CN(CC(=O)Nc1cccc(F)c1)CC(=O)Nc1cccc([N+](=O)[O-])c1`, the inhibition was 1.24% (inactive). The value for `CCOc1ccccc1Nc1ccc(C(=O)O)cc1[N+](=O)[O-]` was -0.47% (inactive).

Consider `CC(=O)Nc1ccc(S(=O)(=O)Nc2ccc(N3CCCCC3)cc2)cc1`, for which the inhibition was 4.68% (inactive).

The inhibition is the change of the read-out against control, counted positive when it falls.

The record behind these values is PubChem BioAssay AID1117263 (The Scripps Research Institute Molecular Screening Center, 2014).
